In PMC11006913 one finds binding signal data, which are given here for eight sequences.

What all share (assay): PBM; 200 nM protein, PBS
Conditions in all cases: dsDNA, one strand shown

For assay [1], the target named is T1, PAX4 (Homo sapiens, UniProt O43316 9-242, R200K).
T1 sequence: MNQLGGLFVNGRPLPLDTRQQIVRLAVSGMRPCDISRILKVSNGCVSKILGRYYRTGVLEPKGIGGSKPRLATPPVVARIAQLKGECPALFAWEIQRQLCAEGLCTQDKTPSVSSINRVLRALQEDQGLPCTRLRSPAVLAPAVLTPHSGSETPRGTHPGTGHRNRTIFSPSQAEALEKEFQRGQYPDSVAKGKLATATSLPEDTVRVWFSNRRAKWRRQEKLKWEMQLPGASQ

Assay [2] deals with T2, PAX4 (Homo sapiens, UniProt O43316 9-242).
T2 sequence: T1 sequence with K192R

In assay [3] the target is MSX2 (Homo sapiens, UniProt P35548 130-214, R199I).
Sequence of MSX2 (Homo sapiens, UniProt P35548 130-214, R199I) (P35548 130-214 R199I): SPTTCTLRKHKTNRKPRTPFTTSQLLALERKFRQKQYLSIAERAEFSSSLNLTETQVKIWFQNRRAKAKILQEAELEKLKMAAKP
For assay [4], the target named is T3, PAX4 (Homo sapiens, UniProt O43316 9-242, R200Q).
T3 sequence: T1 sequence with K192Q

Assay [5] deals with T4, PAX4 (Homo sapiens, UniProt O43316 9-242, F177V).
T4 sequence: T1 sequence with F169V, K192R

In assay [6] the target is MSX2 (Homo sapiens, UniProt P35548 130-214).
Sequence of MSX2 (Homo sapiens, UniProt P35548 130-214) (P35548 130-214): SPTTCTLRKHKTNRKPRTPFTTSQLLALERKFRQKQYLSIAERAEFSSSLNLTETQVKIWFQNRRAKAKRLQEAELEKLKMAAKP
Assay [7] has as its target T5, PAX4 (Homo sapiens, UniProt O43316 9-242, F177Y).
T5 sequence: T1 sequence with F169Y, K192R

In assay [8] the target is MSX2 (Homo sapiens, UniProt P35548 130-214, F161Y).
Sequence of MSX2 (Homo sapiens, UniProt P35548 130-214, F161Y) (P35548 130-214 F161Y): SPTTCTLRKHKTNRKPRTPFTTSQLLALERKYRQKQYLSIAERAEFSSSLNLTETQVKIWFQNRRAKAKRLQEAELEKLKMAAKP
In assay [9] the target is T6, PAX4 (Homo sapiens, UniProt O43316 9-242, R227W).
T6 sequence: T1 sequence with K192R, R219W

Assay [10] addresses HOXD13 (Homo sapiens, UniProt P35453 263-343, T313R).
For the next assay, the target named is PITX2 (Homo sapiens, UniProt Q99697 72-157).
The target in assay [11] is HOXD13 (Homo sapiens, UniProt P35453 263-343).
Sequence of HOXD13 (Homo sapiens, UniProt P35453 263-343) (P35453 263-343): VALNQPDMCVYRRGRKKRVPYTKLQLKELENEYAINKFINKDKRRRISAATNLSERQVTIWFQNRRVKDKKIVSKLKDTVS
The target of assay [12] is HOXD13 (Homo sapiens, UniProt P35453 263-343, T313A).
Sequence of HOXD13 (Homo sapiens, UniProt P35453 263-343, T313A) (P35453 263-343 T313A): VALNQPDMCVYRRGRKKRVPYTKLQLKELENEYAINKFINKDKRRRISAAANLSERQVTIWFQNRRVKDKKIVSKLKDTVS
Assay [13] has as its target PROP1 (Homo sapiens, UniProt O75360 56-141).
In assay [14] the target is PROP1 (Homo sapiens, UniProt O75360 56-141, R99H).
Sequence of PROP1 (Homo sapiens, UniProt O75360 56-141, R99H) (O75360 56-141 R99H): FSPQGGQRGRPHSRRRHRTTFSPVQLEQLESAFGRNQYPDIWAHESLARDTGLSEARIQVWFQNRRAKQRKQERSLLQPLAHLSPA
Assay [15] addresses PROP1 (Homo sapiens, UniProt O75360 56-141, F88S).
The target of another assay is T7, NKX2-6 (Homo sapiens, UniProt A6NCS4 118-204, R150C).
T7 sequence: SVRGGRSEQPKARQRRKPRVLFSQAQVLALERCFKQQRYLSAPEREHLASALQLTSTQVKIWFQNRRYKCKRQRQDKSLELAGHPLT

For assay [16], the target named is ALX3 (Homo sapiens, UniProt O95076 139-225, N203Q).
Sequence of ALX3 (Homo sapiens, UniProt O95076 139-225, N203Q) (O95076 139-225 N203Q): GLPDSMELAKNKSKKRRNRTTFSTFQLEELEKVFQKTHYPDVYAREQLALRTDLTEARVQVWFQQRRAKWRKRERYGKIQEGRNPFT
Another assay concerns the target HOXC9 (Homo sapiens, UniProt P31274 178-260, R222W).
Assay [17] addresses ALX3 (Homo sapiens, UniProt O95076 139-225, N203S).

Where a chain is given by its changes, count along the chain named.

Sequence of HOXD13 (Homo sapiens, UniProt P35453 263-343, T313R) (P35453 263-343 T313R): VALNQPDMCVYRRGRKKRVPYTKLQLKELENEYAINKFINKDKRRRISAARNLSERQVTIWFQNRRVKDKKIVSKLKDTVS
Sequence of HOXC9 (P31274 178-260 R222W): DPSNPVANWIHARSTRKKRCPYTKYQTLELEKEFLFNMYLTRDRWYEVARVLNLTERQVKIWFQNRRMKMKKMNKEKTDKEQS
Sequence of PROP1 (Homo sapiens, UniProt O75360 56-141) (O75360 56-141): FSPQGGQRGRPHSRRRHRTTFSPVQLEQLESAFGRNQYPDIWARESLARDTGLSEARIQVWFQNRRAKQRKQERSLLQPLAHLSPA
Sequence of PROP1 (Homo sapiens, UniProt O75360 56-141, F88S) (O75360 56-141 F88S): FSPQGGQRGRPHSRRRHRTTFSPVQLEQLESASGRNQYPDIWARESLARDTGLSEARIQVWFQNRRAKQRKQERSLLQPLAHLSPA
Sequence of ALX3 (Homo sapiens, UniProt O95076 139-225, N203S) (O95076 139-225 N203S): as the sequence (O95076 139-225 N203Q) above, with Q65S counted along it

As to CCCCTGGC, the binding signal with PAX4 [1] was 9.25 upbm affinity estimate (log intensity, higher = more binding, comparable within an allelic series); in the assay with PAX4 [2], 9.29 upbm affinity estimate (log intensity, higher = more binding, comparable within an allelic series); with MSX2 [3], 9.36 upbm affinity estimate (log intensity, higher = more binding, comparable within an allelic series); in the assay with PAX4 [4], 9.32 upbm affinity estimate (log intensity, higher = more binding, comparable within an allelic series); with PAX4 [5], 9.09 upbm affinity estimate (log intensity, higher = more binding, comparable within an allelic series); in the assay with MSX2 [6] it was 9.68 upbm affinity estimate (log intensity, higher = more binding, comparable within an allelic series). Further, the binding signal with PAX4 [7] was 9.12 upbm affinity estimate (log intensity, higher = more binding, comparable within an allelic series); in the assay with MSX2 [8] it was 9.68 upbm affinity estimate (log intensity, higher = more binding, comparable within an allelic series); with PAX4 [9], 9.26 upbm affinity estimate (log intensity, higher = more binding, comparable within an allelic series).
Turning to CGGCGTCA, the binding signal with PAX4 [1] was 9.36 upbm affinity estimate (log intensity, higher = more binding, comparable within an allelic series); in the assay with PAX4 [2], 9.43 upbm affinity estimate (log intensity, higher = more binding, comparable within an allelic series); in the assay with HOXD13 [10] it was 9.54 upbm affinity estimate (log intensity, higher = more binding, comparable within an allelic series); with PAX4 [4], 9.37 upbm affinity estimate (log intensity, higher = more binding, comparable within an allelic series); with PITX2 it was 8.08 upbm affinity estimate (log intensity, higher = more binding, comparable within an allelic series); with HOXD13 [11], 9.49 upbm affinity estimate (log intensity, higher = more binding, comparable within an allelic series). The binding signal is 9.21 upbm affinity estimate (log intensity, higher = more binding, comparable within an allelic series) with PAX4 [5]; 9.24 upbm affinity estimate (log intensity, higher = more binding, comparable within an allelic series) with PAX4 [7]; 9.61 upbm affinity estimate (log intensity, higher = more binding, comparable within an allelic series) with HOXD13 [12]; 9.35 upbm affinity estimate (log intensity, higher = more binding, comparable within an allelic series) with PAX4 [9].
As to CATTTAAC, the binding signal was 10.7 upbm affinity estimate (log intensity, higher = more binding, comparable within an allelic series) with PAX4 [1]; 10.9 upbm affinity estimate (log intensity, higher = more binding, comparable within an allelic series) in the assay with PAX4 [2]; 10.8 upbm affinity estimate (log intensity, higher = more binding, comparable within an allelic series) with PAX4 [4]; 10.2 upbm affinity estimate (log intensity, higher = more binding, comparable within an allelic series) in the assay with PAX4 [5].
For the sequence ACCGAGCC, the binding signal with PAX4 [1] is 9.37 upbm affinity estimate (log intensity, higher = more binding, comparable within an allelic series); in the assay with PAX4 [2], 9.52 upbm affinity estimate (log intensity, higher = more binding, comparable within an allelic series); in the assay with PAX4 [4], 9.41 upbm affinity estimate (log intensity, higher = more binding, comparable within an allelic series); with PAX4 [5], 9.22 upbm affinity estimate (log intensity, higher = more binding, comparable within an allelic series); with PAX4 [7], 9.25 upbm affinity estimate (log intensity, higher = more binding, comparable within an allelic series); with PROP1 [13], 6.86 upbm affinity estimate (log intensity, higher = more binding, comparable within an allelic series). Moreover, the binding signal in the assay with PROP1 [14] is 6.94 upbm affinity estimate (log intensity, higher = more binding, comparable within an allelic series); with PROP1 [15], 6.77 upbm affinity estimate (log intensity, higher = more binding, comparable within an allelic series); with PAX4 [9] it was 9.41 upbm affinity estimate (log intensity, higher = more binding, comparable within an allelic series).
For CCTCCCCC, the binding signal with PAX4 [1] was 9.47 upbm affinity estimate (log intensity, higher = more binding, comparable within an allelic series); in the assay with PAX4 [2], 9.49 upbm affinity estimate (log intensity, higher = more binding, comparable within an allelic series); in the assay with HOXD13 [10] it was 9.14 upbm affinity estimate (log intensity, higher = more binding, comparable within an allelic series); with PAX4 [4] it was 9.57 upbm affinity estimate (log intensity, higher = more binding, comparable within an allelic series); in the assay with HOXD13 [11], 9.51 upbm affinity estimate (log intensity, higher = more binding, comparable within an allelic series); with PAX4 [5], 9.21 upbm affinity estimate (log intensity, higher = more binding, comparable within an allelic series). For the same sequence, the binding signal is 9.2 upbm affinity estimate (log intensity, higher = more binding, comparable within an allelic series) with PAX4 [7]; 9.46 upbm affinity estimate (log intensity, higher = more binding, comparable within an allelic series) with HOXD13 [12]; 9.23 upbm affinity estimate (log intensity, higher = more binding, comparable within an allelic series) in the assay with PAX4 [9].
With CGGCTTTC, the binding signal with PAX4 [1] was 9.21 upbm affinity estimate (log intensity, higher = more binding, comparable within an allelic series); in the assay with PAX4 [2], 9.26 upbm affinity estimate (log intensity, higher = more binding, comparable within an allelic series); with HOXD13 [10], 9.51 upbm affinity estimate (log intensity, higher = more binding, comparable within an allelic series); in the assay with PAX4 [4], 9.27 upbm affinity estimate (log intensity, higher = more binding, comparable within an allelic series); with HOXD13 [11], 9.48 upbm affinity estimate (log intensity, higher = more binding, comparable within an allelic series); in the assay with PAX4 [5], 9.3 upbm affinity estimate (log intensity, higher = more binding, comparable within an allelic series). Also, the binding signal was 9.24 upbm affinity estimate (log intensity, higher = more binding, comparable within an allelic series) with PAX4 [7]; 9.54 upbm affinity estimate (log intensity, higher = more binding, comparable within an allelic series) with HOXD13 [12]; 9.29 upbm affinity estimate (log intensity, higher = more binding, comparable within an allelic series) in the assay with PAX4 [9].
GCCCGGCA: the binding signal with PAX4 [1] is 9.23 upbm affinity estimate (log intensity, higher = more binding, comparable within an allelic series); with PAX4 [2] it was 9.34 upbm affinity estimate (log intensity, higher = more binding, comparable within an allelic series); with NKX2-6 it was 9.33 upbm affinity estimate (log intensity, higher = more binding, comparable within an allelic series); with PAX4 [4], 9.28 upbm affinity estimate (log intensity, higher = more binding, comparable within an allelic series); with PAX4 [5] it was 9.09 upbm affinity estimate (log intensity, higher = more binding, comparable within an allelic series); with PAX4 [7] it was 9.13 upbm affinity estimate (log intensity, higher = more binding, comparable within an allelic series). In the assay with PAX4 [9], the binding signal is 9.21 upbm affinity estimate (log intensity, higher = more binding, comparable within an allelic series).
For the sequence AATTTATA, the binding signal in the assay with PAX4 [1] was 11.2 upbm affinity estimate (log intensity, higher = more binding, comparable within an allelic series); with PAX4 [2], 11.4 upbm affinity estimate (log intensity, higher = more binding, comparable within an allelic series); with ALX3 [16], 8.61 upbm affinity estimate (log intensity, higher = more binding, comparable within an allelic series); in the assay with HOXD13 [10], 10.9 upbm affinity estimate (log intensity, higher = more binding, comparable within an allelic series); with PAX4 [4], 11.3 upbm affinity estimate (log intensity, higher = more binding, comparable within an allelic series); with HOXD13 [11] it was 11.7 upbm affinity estimate (log intensity, higher = more binding, comparable within an allelic series). The binding signal is 10.6 upbm affinity estimate (log intensity, higher = more binding, comparable within an allelic series) with PAX4 [5]; 10.8 upbm affinity estimate (log intensity, higher = more binding, comparable within an allelic series) in the assay with PAX4 [7]; 11.6 upbm affinity estimate (log intensity, higher = more binding, comparable within an allelic series) with HOXD13 [12]; 11.1 upbm affinity estimate (log intensity, higher = more binding, comparable within an allelic series) with HOXC9; 10.7 upbm affinity estimate (log intensity, higher = more binding, comparable within an allelic series) in the assay with PAX4 [9]; 8.71 upbm affinity estimate (log intensity, higher = more binding, comparable within an allelic series) with ALX3 [17].
